# Screens: PubChem BioAssay, National Center for Advancing Translational Sciences (NCATS)
# This excerpt belongs to a sample that is enriched for hits.
# Pf Dd2 inh = qHTS Primary assay for Inhibitors of Plasmodium falciparum Dd2 growth in vitro. P. falciparum Dd2 growth, SYBR Green, 72 h. Potency, µM (doses to about 28.9 µM), inactives show at the highest dose activity, negative = inhibition, actives largely listed as inhibitors. actives 4.3% (n = 120,000); active means well fitted inhibition curve with a large enough effect;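 further: plate controls were DMSO vehicle for no effect and reference drug for full effect; nearly all actives have a fitted effect of over 65% in size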
#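 Infected erythrocytes (Dd2, 0.3% parasitemia, 2.5% hematocrit final) are added to compound in RPMI-1640/Albumax II medium, grown 72 h at 37C in low oxygen, then lysed with saponin/Triton-X containing SYBR Green and read by fluorescence.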
# The depositor's hits bear a star; i = inactive; [ ] = another dose, or the depositor's remark. Potency means the concentration at half of the fitted maximal effect.
SMILES,Pf Dd2 inh
Cc1ccc(NC(=O)C(=O)NCC(c2ccc3c(c2)OCO3)N2CCN(c3ccccc3)CC2)cc1 (centres undefined),-2%
O=C(NCc1nnc2n1C(C(=O)NCc1ccc(F)cc1)CC2)c1ccc(Cl)cc1Cl (centres undefined),10%
CNC(=O)c1cccc(-c2cnc3[nH]cc(CC(=O)NC4CCC4)c3c2)c1,i
CN(Cc1cn(C)c2ccccc12)C1CCc2nn(CC3CC3)c(=O)n2CC1 (centres undefined),5µM*
Cc1ccc(NC(=O)[C@H](CSCc2ccccc2)N2Cc3ccccc3C2=O)cc1,i
CN1CC(=O)N(c2ccccc2F)Cc2c1ncnc2N1CCCCC1,-10%
COc1ccc(C(=O)NC2CCN(C(=O)N3CC4CC(C3)[C@H]3CCCC(=O)N3C4)CC2)c(OC)c1 (some centres undefined),-27%
O=C(Nc1ccccc1)O[C@@H]1CO[C@H]2[C@@H]1OC[C@@H]2n1nnnc1SCc1ccco1,i
Nc1nc(CCNC(=O)[C@H]2CNC[C@H](C(=O)N3CCOCC3)C2)cs1,-8%
CCc1cccc2c(C(CC(=O)N3CCc4ccccc4C3)c3cccc4c3OCO4)c[nH]c12 (centres undefined),8.9µM*
Cc1noc([C@H]2CCN(C(=O)C3CCCCC3)C[C@H]2NC(=O)C2CC2)n1,i[5.79 µM]
O=C(O)c1ccc(-c2ccc(C(=O)O)cn2)cc1,1%[44.1 µM]
CN(C)c1ccc(C(=O)N2CCC3(CC2)N=C(c2cccc(Br)c2)NO3)cc1,37%
COC1C(=O)N(CC2CC2)C12CCN(C(=O)Cc1cccc(F)c1)CC2 (centres undefined),-21%
COc1ccc(C(=O)NCC(=O)N2CCCCCCNC(=O)CC2c2ccccc2)c(OC)n1 (centres undefined),8.9µM*
CCN1C(=O)CCN(C(=O)NC(C)C)CC12CCOCC2,-16%
CN(C)c1ncc2c(n1)C(C)(C(=O)NCCCn1ccnc1)CCC2 (centres undefined),i
Cc1ccccc1C(=O)N(C)C(C)c1cccs1 (centres undefined),i
C[C@@H](NC(=O)N1CCOC[C@H]1c1ncc(-c2ccc(Cl)cc2)[nH]1)c1ccccc1,13µM*
Cc1noc(C)c1CN1CCN(c2ccc(F)cc2)CC1,-13%
O=C(c1ccoc1)N1CCC(c2nc(C3CCOCC3)no2)C1 (centres undefined),57%
COCCN1C(=O)[C@@H]2C[C@@H](CN2Cc2ccccn2)Oc2ccccc21,10µM*
COc1ccc(CN2CCC3(CC2)NCc2ccccc2NC3=O)cc1,-20%
c1ccc(Nc2cc3c(cn2)CN(Cc2ccn[nH]2)CCN3)cc1,i
CC(=O)c1ccc(NC(=O)N2C[C@@H]3C[C@H](C2)c2ccc(NS(=O)(=O)Cc4ccccc4)c(=O)n2C3)cc1,10%
SMILES,Pf Dd2 inh
CC(C)OCCCNC(=O)C1Cn2cccc2C(=O)N1Cc1cccnc1 (centres undefined),-13%
Cn1ccnc1CN1CCN(CC2(O)CNCCOC2)CC1 (centres undefined),24%
O=C(c1cccnc1)N1CCC2(CC1)C(=O)NN=C2c1ccccn1,7%[44.1 µM]
CCOc1cccc(CNC(=O)c2noc(-c3ccc4c(c3)OCO4)n2)c1,-41%
Cc1ccc(C2Cn3nnc(C(=O)N4CCC(C(=O)NCc5ccc(Cl)cc5)CC4)c3CO2)cc1 (centres undefined),2%
COc1ccc(C2Cn3cnc(C(=O)N4CCC(C(=O)Nc5ccc(C)cc5)CC4)c3CO2)cc1 (centres undefined),-20%
CCOC(=O)C1(Cc2ccccc2)CCCN(S(=O)(=O)c2ccc(OC)c(OC)c2)C1 (centres undefined),i
CCOc1ccc(Nc2nc(C)c(NC(=O)c3ccc(C)cc3)c(Nc3ccc(OCC)cc3)n2)cc1,-12%
O=C(c1cc(C2CC2)no1)N1CCC2(CCCN(C3CCCC3)C2=O)C1 (centres undefined),-26%
COc1ncccc1-c1ncc2c(n1)OCCN(Cc1ccccc1)C2=O,-19%[44.1 µM]
Cc1cc(C)n(Cc2ccc(C(=O)N3CCCC(CO)CCNC(=O)CC3)o2)n1 (centres undefined),-11%
O=C(NCc1cccc(F)c1)c1ccc2c(c1)CC(=O)N2Cc1ccccc1,i
CCOC(=O)c1cccc(NC(=O)CCn2ccn3nc4c(c3c2=O)CCCC4)c1,i
Cc1cc(C)n2nc(C)c(C(=O)N[C@@H]3COCC[C@@H]3OCC3CC3)c2n1,-19%
COC1C(=O)N(C2CCN(S(=O)(=O)c3cccnc3)CC2)C12CCOCC2 (centres undefined),-1%
CCn1cnnc1CC1CCN(C(=O)c2cccc(C)c2)C1 (centres undefined),i
Cc1ccc(-n2c3c(c(=O)[nH]c2=O)C(NS(=O)(=O)c2ccc(Cl)cc2)(C(F)(F)F)C(=O)N3)cc1 (centres undefined),8.9µM*
O=C1Nc2ccc(-c3ccc4c(c3)OCO4)cc2C(=O)N2CCN(C(=O)c3cccs3)C[C@@H]12,13µM*
Cc1ccc(OCCSc2nnc(-c3cccs3)o2)cc1,11µM*
CCn1cc(CN(C)C2CCc3nn(CC4CC4)c(=O)n3CC2)c(C)n1 (centres undefined),2%
COc1ccc(OCc2nc3c(n2Cc2ccccc2)C(=O)N(CC2CC2)CCN3)cc1OC,-12%
Fc1ccc(CNC[C@H]2Cn3c(-c4ccc(F)cc4)cnc3CO2)cc1,-15%[44.1 µM]
Cc1ccc(-c2nc3cccc(C)n3c2Nc2ccc3c(c2)OCO3)o1,-17%
Cc1cc(C)cc(NC(=O)c2cc(S(=O)(=O)N3CCCCC3)c[nH]2)c1,28%
Cn1cc(CN2CCOc3cc([S+](=O)([O-])Nc4nncs4)ccc3C2)cn1,i
SMILES,Pf Dd2 inh
Cc1nc(C)c(C(=O)N2CCOCC2CC(=O)NCc2cccnc2)s1 (centres undefined),i
CNC(=O)c1ccc(Nc2nnc(-c3ccc(C)c(S(=O)(=O)N(C)C)c3)c3ccccc23)cc1,-11%
COC(=O)c1ccc2nc(CO[C@H]3CN(Cc4ccc(C(F)(F)F)cc4)C[C@H]3F)[nH]c2c1,-9%
COc1ccc(CN2CCC3(CC2)C(=O)NCN3Cc2ccc(Cl)cc2)cc1,3.2µM*
CCn1c2c(c(=O)n1Cc1ccccc1)CCN(C(=O)CCc1ccccn1)C2,9%[44.1 µM]
CCn1ccc(C(=O)N2CCOc3ccc(CN4CCCCC4)cc3C2)n1,i
O=C(Nc1cccc(-c2cccc(Cl)c2)c1)C1CCN(Cc2cccc(O)c2)CC1,4µM*
Cc1ccc(NC(=O)C2CCCN(S(=O)(=O)c3cccc4cccnc34)C2)cc1Cl (centres undefined),-1%
O=C1CCCCCN1C1CCN(Cc2ccc(OC(F)(F)F)cc2)CC1,i
COc1ccc2sc(N(Cc3cccnc3)C(=O)c3ccc4c(c3)OCCO4)nc2c1,7.1µM*
CCOC(=O)c1c(S(=O)(=O)N2CCCC(C(=O)Nc3cc(C)ccn3)C2)c(C)n(C)c1C (centres undefined),i
CCCCCC(=O)N1CC[C@@H](CC(=O)NCc2ccccc2)[C@@H](CC)C1,-17%[44.1 µM]
COCCC(=O)N1CCC2(CC1)CC(N(Cc1ccccc1)C1CC1)CCO2 (centres undefined),i
CC1(C(=O)NCCCN2CCc3ccccc3C2)CCCCC(=O)N1 (centres undefined),-13%
O=C1NCCCCCCN(C(=O)c2cnccn2)[C@H]2C[C@H](c3nc(-c4cccnc4)no3)C[C@@H]12,-23%
COc1ccc(C(=O)N2CCC3(C2)NC(=O)c2ccccc2CO3)cc1 (centres undefined),-15%
C[C@@H]1C(=O)O[C@H]2[C@H]1CC[C@@]1(C)Cc3sc(NC(=O)c4ccncc4)nc3[C@@H](C)[C@H]21,i
Cc1ccc(-n2ncc(C(=O)NCc3cccs3)c2C2CCN(C(=O)OC(C)(C)C)CC2)c(C)c1,11µM*
O=C1NCc2ccccc2CC12CCCN2Cc1ccc(F)cc1F (centres undefined),0%
